PubChem BioAssay (NCATS)
Where “and” joins values, the source holds several entries; their conditions need not be identical. Identical values can stand only once. Records with an inconclusive call do not appear. Calls of active or inactive are those of the source. Unless noted, the call rests on the fitted dose curve; in most records, active means well fitted curve in either direction with a large enough effect (not every such curve was filed as active); inconclusive means small, poorly fitted or top-dose-only effect, or another doubt; inactive means flat fitted curve, though single readings scatter.

Experiments:
[1] = Stat Signaling Pathway (AID 446); conditions: ME-180 SIE beta-lactamase reporter, IL-6 stimulated, 5 h;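 further: ME-180 cervical cancer cells given 40 pM IL-6 alongside compound; SIE-controlled beta-lactamase reporter measured as 460/530 nm FRET emission ratio; on the % scale 0 is the no-effect control and ±100 the full control effect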
In short: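 ME-180 cells carrying a SIE-driven beta-lactamase reporter are stimulated with 40 pM IL-6 for 5 h at 37C in the presence of compound. The 460/530 nm FRET substrate ratio is read after 2.5 h at RT. Data are normalised to 300 pM IL-6 and to 125 nM JAK inhibitor controls.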

[2] = target: Glucocorticoid receptor (Homo sapiens) (UniProt P04150); assay: GR-GFP Redistribution (AID 450;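 active means compounds whose dose series gives a full or clear partial fitted curve of increased nuclear translocation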; further: potency means the concentration at half of the fitted maximal effect); conditions: U2OS GR-GFP nuclear translocation, laser cytometry, 2 h
Glucocorticoid receptor (Homo sapiens), sequence (P04150 whole entry, looked up, the tested form may be a part): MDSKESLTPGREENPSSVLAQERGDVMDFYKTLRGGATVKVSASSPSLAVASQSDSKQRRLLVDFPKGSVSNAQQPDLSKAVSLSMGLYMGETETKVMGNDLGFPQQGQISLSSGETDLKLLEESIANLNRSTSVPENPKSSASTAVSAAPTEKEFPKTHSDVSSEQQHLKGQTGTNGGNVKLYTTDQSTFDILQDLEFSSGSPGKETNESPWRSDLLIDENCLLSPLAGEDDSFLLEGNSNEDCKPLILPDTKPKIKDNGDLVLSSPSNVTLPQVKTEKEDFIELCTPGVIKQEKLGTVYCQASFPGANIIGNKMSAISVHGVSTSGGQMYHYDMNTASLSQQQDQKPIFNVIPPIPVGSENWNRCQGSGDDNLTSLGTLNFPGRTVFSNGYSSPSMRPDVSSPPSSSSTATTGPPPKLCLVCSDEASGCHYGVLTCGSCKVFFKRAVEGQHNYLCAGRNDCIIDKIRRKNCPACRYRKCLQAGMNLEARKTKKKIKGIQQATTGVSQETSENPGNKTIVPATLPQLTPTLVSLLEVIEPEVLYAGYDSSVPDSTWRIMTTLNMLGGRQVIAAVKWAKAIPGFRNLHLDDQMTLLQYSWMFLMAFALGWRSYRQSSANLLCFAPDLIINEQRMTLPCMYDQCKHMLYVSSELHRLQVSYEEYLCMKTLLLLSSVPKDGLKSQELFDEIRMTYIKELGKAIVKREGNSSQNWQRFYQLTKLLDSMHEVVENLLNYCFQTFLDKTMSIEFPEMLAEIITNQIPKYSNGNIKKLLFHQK

[3] = target: Glucocorticoid receptor (Homo sapiens) (UniProt P04150); assay: GR-EFC Redistribution (AID 451; calls by dose curve; further: potency means the concentration at half of the fitted maximal effect); conditions: CHO-K1 GR-EFC translocation, beta-gal luminescence, 2 h
In short: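 Translocation of GR-ED fusion to nuclear EA restores b-gal, read by luminescence after 1 h room-temperature detection. Engineered CHO-K1 biosensor cells, 1,000/well, exposed 2 h at 37 C to titrations up to 46 uM final.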

[4] = target: Mitogen-activated protein kinase 10 (Mus musculus) (UniProt Q61831); assay: JNK3 AlphaScreen Assay (AID 530);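 further: kinase came from lysate of stimulated human HepG2 cells; signal reports phosphorylation of biotinylated GST-cJun 1-79 at Ser73 with 10 µM ATP; on the % scale 0 is the no-effect control and ±100 the full control effect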
In short: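 Compound titrations were preincubated 15 minutes at room temperature with substrate, antibody and pre-activated JNK3-containing HepG2 lysate. Reactions were started with 10 uM ATP and stopped with EDTA-containing bead buffer for AlphaScreen detection.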

[5] = at 38 µM (top of the series) unless noted

CC(=O)NCCc1c[nH]c2ccc(O)cc12
inactive: activity, negative = inhibition [1, 5] -51.8% | Potency [2] > 46 µM | Potency [3] > 46 µM | outcome [4]

CC(C)NCC(O)COc1ccc(CC(N)=O)cc1 (stereo unspecified)
inactive: activity, negative = inhibition [1, 5] 14% [at 17.2 µM]

O=[N+]([O-])c1cccc2cn[nH]c12
inactive: activity, negative = inhibition ([1]; at 17.2 µM (top of the series)) -4.16% | activity, negative = inhibition ([1]; at 38 µM (top of the series)) -5.67% | Potency [2] > 46 µM and > 20.6 µM | Potency [3] > 46 µM | outcome [4]

CCCn1c(=O)c2[nH]c(C3CCCC3)nc2n(CCC)c1=O
inactive: activity, negative = inhibition ([1]; at 17.2 µM (top of the series)) -4.29% | activity, negative = inhibition ([1]; at 38 µM (top of the series)) -11.4% | Potency [2] > 46 µM and > 20.6 µM | Potency [3] > 46 µM | outcome [4]

CN[C@H](CC(=O)O)C(=O)O
inactive: activity, negative = inhibition [1, 5] 2.84% | Potency [2] > 46 µM | Potency [3] > 46 µM | outcome [4]

COc1ccccc1N1CCN(CCCCN2C(=O)c3ccccc3C2=O)CC1
inactive: activity, negative = inhibition [1, 5] 19% | Potency [2] > 46 µM | Potency [3] > 46 µM | outcome [4]

CCCCCCN(CCCCCC)C(=O)Cc1c(-c2ccc(F)cc2)[nH]c2ccccc12
inactive: activity, negative = inhibition [1, 5] 6.88% | Potency [2] > 46 µM | Potency [3] > 46 µM | outcome [4]

CCn1c(=O)[nH]c2cc(Cl)c(Cl)cc21
inactive: activity, negative = inhibition [1, 5] -18.6% | Potency [2] > 46 µM | Potency [3] > 46 µM | outcome [4]

O=c1[nH]c2ccccc2c2ccccc12
inactive: activity, negative = inhibition [1, 5] -7.28% | Potency [2] > 46 µM | Potency [3] > 46 µM | outcome [4]

CSC(=N)N
inactive: activity, negative = inhibition [1, 5] -2.27%
